# Data taken from paper PMC7862700, “An all-to-all approach to the identification of sequence-specific readers for epigenetic DNA modifications on cytosine”.
# Experiments:
# Test in all cases: DAPPL (digital affinity profiling via proximity ligation, sequencing); 10 mM Tris-HCl pH 7.5, 50 mM NaCl, 1 mM DTT, 4% glycerol, room temperature, 30 min; GST-TFs on glutathione beads, 16-mer random dsDNA library, 0.1% formaldehyde crosslink after washing; high values mean tight binding
# Settings in all cases: protein: recombinant; tags: N-terminal GST; dsDNA, one strand shown
# FLI1 = target: T1, FLI1 (Homo sapiens, UniProt Q01543 1-452)
# T1 sequence: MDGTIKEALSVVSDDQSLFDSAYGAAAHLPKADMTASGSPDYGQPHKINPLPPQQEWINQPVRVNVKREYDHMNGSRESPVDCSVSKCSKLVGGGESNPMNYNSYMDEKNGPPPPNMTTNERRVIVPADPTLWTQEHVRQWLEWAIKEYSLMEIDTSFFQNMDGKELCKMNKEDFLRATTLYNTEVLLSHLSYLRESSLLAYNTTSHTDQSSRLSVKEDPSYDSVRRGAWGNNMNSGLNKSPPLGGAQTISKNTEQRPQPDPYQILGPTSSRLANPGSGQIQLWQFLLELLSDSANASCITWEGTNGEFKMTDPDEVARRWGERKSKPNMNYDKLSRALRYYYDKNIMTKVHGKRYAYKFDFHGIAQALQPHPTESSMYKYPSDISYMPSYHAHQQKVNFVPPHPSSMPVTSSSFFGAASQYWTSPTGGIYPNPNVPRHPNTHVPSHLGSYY
# Method in brief: (§1)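 After expression in yeast as GST fusions, human transcription factors were bound to glutathione beads, DNA-barcoded and mixed with a tag-only sample. The pools were incubated with 200 nmole of a 16-mer random double-stranded DNA library in Tris/NaCl/DTT/glycerol buffer (30 min, room temperature), washed and crosslinked with 0.1% formaldehyde. Proximity ligation with BsaI/T4 ligase ran for 1 h at 37 °C, before PCR amplification and sequencing on an Illumina NextSeq500. Binding signal is a hexamer's read frequency for a factor divided by its frequency for the tag-only sample.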
# ELK1 = target: T2, ELK1 (Homo sapiens, UniProt P19419 1-428)
# T2 sequence: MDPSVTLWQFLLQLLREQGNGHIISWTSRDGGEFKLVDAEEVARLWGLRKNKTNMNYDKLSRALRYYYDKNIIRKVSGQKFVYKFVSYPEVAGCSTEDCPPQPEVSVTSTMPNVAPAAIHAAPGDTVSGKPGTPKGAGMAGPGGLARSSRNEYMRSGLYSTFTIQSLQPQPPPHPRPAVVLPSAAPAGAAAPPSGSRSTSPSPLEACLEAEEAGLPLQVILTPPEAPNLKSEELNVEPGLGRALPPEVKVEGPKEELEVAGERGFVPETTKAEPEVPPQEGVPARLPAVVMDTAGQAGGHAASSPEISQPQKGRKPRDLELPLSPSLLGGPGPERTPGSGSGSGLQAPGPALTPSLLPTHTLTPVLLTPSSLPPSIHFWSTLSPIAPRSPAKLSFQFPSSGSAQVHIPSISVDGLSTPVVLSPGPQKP
# Method in brief: as §1
# GABPA = target: T3, GABPA (Homo sapiens, UniProt Q06546 1-454)
# T3 sequence: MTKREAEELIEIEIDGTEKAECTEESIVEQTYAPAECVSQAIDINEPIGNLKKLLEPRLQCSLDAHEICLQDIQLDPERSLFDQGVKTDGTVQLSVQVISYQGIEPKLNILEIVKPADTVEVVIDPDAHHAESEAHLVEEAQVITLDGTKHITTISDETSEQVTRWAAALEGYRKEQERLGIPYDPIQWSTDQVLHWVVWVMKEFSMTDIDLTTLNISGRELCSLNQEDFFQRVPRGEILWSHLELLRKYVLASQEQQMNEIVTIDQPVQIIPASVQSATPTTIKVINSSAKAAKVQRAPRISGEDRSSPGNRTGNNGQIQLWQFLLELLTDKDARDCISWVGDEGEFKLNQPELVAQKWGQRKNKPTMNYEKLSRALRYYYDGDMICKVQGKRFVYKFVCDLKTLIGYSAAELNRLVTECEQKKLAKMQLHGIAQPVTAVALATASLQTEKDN
# Method in brief: as §1
# ERG = target: T4, ERG (Homo sapiens, UniProt P11308 1-479)
# T4 sequence: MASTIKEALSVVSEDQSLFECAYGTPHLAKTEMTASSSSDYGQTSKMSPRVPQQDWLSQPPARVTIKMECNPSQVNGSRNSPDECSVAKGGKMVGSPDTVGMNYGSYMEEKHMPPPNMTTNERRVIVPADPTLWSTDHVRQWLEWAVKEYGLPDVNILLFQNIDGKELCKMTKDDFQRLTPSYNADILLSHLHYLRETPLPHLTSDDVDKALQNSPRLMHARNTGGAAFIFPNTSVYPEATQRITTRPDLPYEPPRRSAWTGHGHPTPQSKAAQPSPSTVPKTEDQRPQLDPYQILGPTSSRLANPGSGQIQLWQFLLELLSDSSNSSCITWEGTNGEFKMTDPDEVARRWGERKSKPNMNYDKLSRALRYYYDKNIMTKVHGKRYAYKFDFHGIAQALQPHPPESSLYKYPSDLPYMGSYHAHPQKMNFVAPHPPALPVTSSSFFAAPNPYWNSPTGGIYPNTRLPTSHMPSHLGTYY
# Method in brief: as §1
# ELF1 = ELF1 (Homo sapiens, UniProt P32519 1-619)
# ELF1, sequence (P32519 whole entry): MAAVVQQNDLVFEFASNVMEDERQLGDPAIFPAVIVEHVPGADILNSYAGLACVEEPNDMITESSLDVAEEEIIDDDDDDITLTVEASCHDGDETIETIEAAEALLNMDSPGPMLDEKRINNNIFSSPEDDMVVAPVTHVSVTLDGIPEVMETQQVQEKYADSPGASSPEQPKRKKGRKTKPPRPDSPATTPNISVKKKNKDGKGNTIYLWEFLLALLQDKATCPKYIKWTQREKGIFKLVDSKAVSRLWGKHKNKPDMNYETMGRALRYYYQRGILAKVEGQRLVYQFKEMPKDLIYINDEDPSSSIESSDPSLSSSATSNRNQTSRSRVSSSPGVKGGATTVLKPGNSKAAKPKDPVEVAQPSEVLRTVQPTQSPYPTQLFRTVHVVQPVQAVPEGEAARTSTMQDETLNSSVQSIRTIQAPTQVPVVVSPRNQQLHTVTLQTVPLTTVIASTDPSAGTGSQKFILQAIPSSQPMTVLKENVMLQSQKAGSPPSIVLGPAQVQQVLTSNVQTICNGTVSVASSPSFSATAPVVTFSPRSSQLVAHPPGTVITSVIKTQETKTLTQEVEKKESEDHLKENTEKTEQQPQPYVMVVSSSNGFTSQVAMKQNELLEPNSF
# Method in brief: as §1
# EHF = target: T5, EHF (Homo sapiens, UniProt Q9NZC4 1-300)
# T5 sequence: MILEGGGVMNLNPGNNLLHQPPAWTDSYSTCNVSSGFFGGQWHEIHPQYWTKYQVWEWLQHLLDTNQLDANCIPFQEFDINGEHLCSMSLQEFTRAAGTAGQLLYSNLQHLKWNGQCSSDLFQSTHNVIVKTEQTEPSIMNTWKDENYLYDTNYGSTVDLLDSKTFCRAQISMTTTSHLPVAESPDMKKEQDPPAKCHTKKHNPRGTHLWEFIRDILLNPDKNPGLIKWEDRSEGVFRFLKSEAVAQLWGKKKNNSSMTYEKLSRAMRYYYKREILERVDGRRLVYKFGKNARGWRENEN
# Method in brief: as §1
# SPI1 = SPI1 (Homo sapiens, UniProt P17947 1-270)
# Method in brief: as §1
# ELK3 = target: T6, ELK3 (Homo sapiens, UniProt P41970 1-407)
# T6 sequence: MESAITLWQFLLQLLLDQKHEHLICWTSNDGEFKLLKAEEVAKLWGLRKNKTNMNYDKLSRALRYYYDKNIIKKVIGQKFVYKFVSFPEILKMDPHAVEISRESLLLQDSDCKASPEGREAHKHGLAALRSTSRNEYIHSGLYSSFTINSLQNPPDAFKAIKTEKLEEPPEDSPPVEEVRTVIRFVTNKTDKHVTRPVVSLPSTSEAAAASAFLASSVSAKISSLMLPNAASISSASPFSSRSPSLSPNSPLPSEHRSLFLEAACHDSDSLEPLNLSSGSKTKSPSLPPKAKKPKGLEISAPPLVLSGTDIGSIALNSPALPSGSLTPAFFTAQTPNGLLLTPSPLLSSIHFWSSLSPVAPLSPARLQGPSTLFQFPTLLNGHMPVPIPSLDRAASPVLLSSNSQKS
# Method in brief: as §1
# FEV = target: T7, FEV (Homo sapiens, UniProt Q99581 1-238)
# T7 sequence: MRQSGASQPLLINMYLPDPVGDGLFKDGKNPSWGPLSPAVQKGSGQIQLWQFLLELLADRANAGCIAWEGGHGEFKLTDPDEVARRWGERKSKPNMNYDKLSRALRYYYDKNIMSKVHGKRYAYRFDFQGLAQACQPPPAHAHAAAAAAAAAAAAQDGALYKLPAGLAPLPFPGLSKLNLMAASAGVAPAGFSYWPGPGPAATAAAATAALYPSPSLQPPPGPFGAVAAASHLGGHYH
# Method in brief: as §1
# ETV5 = ETV5 (Homo sapiens, UniProt P41161 1-510)
# ETV5, sequence (P41161 whole entry): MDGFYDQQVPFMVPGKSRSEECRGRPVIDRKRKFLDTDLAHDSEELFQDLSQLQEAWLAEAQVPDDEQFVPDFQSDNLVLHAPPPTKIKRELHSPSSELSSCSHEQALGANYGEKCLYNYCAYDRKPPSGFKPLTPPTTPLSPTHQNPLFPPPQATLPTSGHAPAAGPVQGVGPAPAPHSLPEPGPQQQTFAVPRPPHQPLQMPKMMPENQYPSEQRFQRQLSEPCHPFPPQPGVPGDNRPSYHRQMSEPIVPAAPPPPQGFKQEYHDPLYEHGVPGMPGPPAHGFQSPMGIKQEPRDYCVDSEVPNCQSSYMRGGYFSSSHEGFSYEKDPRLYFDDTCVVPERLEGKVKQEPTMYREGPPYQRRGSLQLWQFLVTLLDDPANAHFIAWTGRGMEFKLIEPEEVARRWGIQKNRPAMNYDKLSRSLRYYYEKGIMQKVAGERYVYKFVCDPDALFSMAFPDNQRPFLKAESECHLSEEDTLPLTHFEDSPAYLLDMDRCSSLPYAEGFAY
# Method in brief: as §1
# SPIC = target: T8, SPIC (Homo sapiens, UniProt Q8N5J4 1-248)
# T8 sequence: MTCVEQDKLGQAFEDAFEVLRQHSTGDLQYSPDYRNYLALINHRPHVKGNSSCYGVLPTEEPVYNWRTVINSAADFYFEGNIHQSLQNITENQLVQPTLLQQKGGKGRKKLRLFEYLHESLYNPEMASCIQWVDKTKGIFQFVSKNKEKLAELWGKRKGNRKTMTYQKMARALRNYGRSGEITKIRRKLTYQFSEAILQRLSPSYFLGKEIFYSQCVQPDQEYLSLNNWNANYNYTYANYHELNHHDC
# Method in brief: as §1
# ELF4 = ELF4 (Homo sapiens, UniProt Q99607 1-663)
# ELF4, sequence (Q99607 whole entry): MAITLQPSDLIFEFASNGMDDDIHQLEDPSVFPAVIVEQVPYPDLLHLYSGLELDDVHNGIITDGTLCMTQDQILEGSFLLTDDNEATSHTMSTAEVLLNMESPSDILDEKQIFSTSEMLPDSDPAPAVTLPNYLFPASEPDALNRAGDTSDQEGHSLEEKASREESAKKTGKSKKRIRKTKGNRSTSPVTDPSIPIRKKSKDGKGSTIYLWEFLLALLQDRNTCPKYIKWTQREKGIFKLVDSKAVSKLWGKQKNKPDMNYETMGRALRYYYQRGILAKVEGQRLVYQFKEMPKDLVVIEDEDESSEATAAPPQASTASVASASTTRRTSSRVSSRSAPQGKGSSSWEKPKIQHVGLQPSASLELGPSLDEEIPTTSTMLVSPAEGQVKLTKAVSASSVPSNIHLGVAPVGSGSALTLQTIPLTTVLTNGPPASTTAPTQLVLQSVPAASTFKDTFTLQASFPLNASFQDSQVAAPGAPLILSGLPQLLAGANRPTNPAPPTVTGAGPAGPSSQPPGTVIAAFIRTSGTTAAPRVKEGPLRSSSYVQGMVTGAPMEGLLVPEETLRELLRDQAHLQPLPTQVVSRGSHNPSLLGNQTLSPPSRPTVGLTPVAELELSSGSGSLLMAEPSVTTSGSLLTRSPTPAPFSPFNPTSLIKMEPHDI
# Method in brief: as §1
# ERF = target: T9, ERF (Homo sapiens, UniProt P50548 1-548)
# T9 sequence: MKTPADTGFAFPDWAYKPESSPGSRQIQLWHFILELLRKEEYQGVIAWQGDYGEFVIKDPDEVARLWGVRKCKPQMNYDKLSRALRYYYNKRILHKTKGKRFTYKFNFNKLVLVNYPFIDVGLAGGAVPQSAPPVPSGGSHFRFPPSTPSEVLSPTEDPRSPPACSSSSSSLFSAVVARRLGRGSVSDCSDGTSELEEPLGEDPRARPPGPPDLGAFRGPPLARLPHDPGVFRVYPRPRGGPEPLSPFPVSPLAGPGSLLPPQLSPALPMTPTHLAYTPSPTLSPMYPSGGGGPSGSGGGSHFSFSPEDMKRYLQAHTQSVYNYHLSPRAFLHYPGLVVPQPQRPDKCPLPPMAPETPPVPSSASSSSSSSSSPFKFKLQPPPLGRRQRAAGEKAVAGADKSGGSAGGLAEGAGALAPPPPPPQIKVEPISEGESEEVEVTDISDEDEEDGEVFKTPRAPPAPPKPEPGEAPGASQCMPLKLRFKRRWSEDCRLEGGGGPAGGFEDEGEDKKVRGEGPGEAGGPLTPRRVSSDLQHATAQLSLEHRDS
# Method in brief: as §1
# ETS2 = target: T10, ETS2 (Homo sapiens, UniProt P15036 1-469)
# T10 sequence: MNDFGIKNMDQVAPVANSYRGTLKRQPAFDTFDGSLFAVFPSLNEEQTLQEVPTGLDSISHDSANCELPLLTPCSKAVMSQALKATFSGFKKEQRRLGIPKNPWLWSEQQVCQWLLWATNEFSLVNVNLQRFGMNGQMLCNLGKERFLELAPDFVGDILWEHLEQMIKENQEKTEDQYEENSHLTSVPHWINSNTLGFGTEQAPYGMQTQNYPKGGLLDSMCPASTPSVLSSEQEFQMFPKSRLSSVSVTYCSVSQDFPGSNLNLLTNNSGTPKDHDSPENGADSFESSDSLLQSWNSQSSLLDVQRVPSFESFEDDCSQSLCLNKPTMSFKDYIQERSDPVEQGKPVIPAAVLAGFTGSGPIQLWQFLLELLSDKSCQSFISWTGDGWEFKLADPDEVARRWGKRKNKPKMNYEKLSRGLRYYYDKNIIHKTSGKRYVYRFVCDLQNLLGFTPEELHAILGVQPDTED
# Method in brief: as §1
# SPDEF = target: T11, SPDEF (Homo sapiens, UniProt O95238 1-335)
# T11 sequence: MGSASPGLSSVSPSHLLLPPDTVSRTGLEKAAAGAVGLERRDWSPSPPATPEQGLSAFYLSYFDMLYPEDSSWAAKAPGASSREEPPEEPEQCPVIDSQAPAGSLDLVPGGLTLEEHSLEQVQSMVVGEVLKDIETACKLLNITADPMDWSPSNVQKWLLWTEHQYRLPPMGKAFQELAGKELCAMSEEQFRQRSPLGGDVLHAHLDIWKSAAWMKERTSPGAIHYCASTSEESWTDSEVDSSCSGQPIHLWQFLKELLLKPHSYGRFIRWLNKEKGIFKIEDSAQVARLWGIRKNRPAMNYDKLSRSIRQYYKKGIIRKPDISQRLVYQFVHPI
# Method in brief: as §1
# ETV3 = target: T12, ETV3 (Homo sapiens, UniProt P41162-2 1-143)
# T12 sequence: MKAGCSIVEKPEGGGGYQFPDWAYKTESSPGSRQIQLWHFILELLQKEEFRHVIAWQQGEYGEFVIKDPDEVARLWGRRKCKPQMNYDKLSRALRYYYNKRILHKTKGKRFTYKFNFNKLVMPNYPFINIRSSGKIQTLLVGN
# Method in brief: as §1
# ETV6 = ETV6 (Homo sapiens, UniProt P41212 1-452)
# ETV6, sequence (P41212 whole entry): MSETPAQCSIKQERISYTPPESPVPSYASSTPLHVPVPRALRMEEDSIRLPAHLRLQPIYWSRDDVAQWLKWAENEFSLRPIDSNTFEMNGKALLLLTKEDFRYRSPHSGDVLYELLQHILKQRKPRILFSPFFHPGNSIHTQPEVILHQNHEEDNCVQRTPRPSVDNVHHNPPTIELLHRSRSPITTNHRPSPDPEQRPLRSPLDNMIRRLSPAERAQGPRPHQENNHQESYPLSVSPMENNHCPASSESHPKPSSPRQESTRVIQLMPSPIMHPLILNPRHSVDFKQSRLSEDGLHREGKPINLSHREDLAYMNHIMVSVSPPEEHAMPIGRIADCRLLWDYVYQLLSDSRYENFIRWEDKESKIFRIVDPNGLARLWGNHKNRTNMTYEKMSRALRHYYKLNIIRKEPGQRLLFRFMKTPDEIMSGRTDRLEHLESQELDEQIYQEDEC
# Method in brief: as §1
sequence,measurement,setting,value
CCATGC,binding signal,FLI1,"1.04 fold enrichment (6-mer frequency, TF over GST control)"
same,binding signal,ELK1,"1.1 fold enrichment (6-mer frequency, TF over GST control)"
same,binding signal,GABPA,"1.09 fold enrichment (6-mer frequency, TF over GST control)"
same,binding signal,ERG,"1.09 fold enrichment (6-mer frequency, TF over GST control)"
same,binding signal,ELF1,"1.13 fold enrichment (6-mer frequency, TF over GST control)"
same,binding signal,EHF,"1.15 fold enrichment (6-mer frequency, TF over GST control)"
same,binding signal,SPI1,"1.01 fold enrichment (6-mer frequency, TF over GST control)"
same,binding signal,ELK3,"1.04 fold enrichment (6-mer frequency, TF over GST control)"
same,binding signal,FEV,"1.1 fold enrichment (6-mer frequency, TF over GST control)"
same,binding signal,ETV5,"1.11 fold enrichment (6-mer frequency, TF over GST control)"
same,binding signal,SPIC,"1 fold enrichment (6-mer frequency, TF over GST control)"
same,binding signal,ELF4,"1.08 fold enrichment (6-mer frequency, TF over GST control)"
same,binding signal,ERF,"1.01 fold enrichment (6-mer frequency, TF over GST control)"
same,binding signal,ETS2,"1.03 fold enrichment (6-mer frequency, TF over GST control)"
same,binding signal,SPDEF,"1.06 fold enrichment (6-mer frequency, TF over GST control)"
same,binding signal,ETV3,"1.12 fold enrichment (6-mer frequency, TF over GST control)"
same,binding signal,ETV6,"1.12 fold enrichment (6-mer frequency, TF over GST control)"
